# Results: PubChem BioAssay
# System: Plasmodium falciparum Sir2 (PF13_0152, Sir2A)
# Experiment: pfSir2 binders on small-molecule microarrays, primary screen, biochemical, small-molecule microarray, 635 nm fluorescence (AID 1098);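 note: score merges spot fluorescence intensity with its signal-to-noise ratio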
# Conditions: small-molecule microarray binding, fluorescence 635 nm; higher = more signal
row,SMILES,composite z-score
1,O=C1[C@H]2[C@H]3[C@H](O)[C@H](O)CC(=NO[C@@H]4O[C@H](CO)[C@@H](O)[C@H](O)[C@H]4O)[C@H]3CC[C@H]2C(=O)N1c1ccc(F)cc1F,-0.134
2,CCCNC(=O)OC[C@H]1O[C@H](CCON=C2c3cc(OC)ccc3O[C@H](c3cccc(OC)c3)[C@H]2O)C=C[C@@H]1Oc1ccc(OC)cc1,0.204
3,O=C1[C@H]2CCn3c(=O)n(-c4ccccc4)c(=O)n3[C@H]2[C@H](O)[C@@H]2O[C@H]12,0.784
4,CC(C)=CCCC(C)=CCON=C1C[C@@H](O)[C@@H](O)[C@@H]2[C@@H]3C(=O)N(Cc4ccc5c(c4)OCO5)C(=O)[C@@H]3CC[C@H]12,0.567
5,O=C1[C@H]2[C@H]3[C@H](O)[C@H](O)CC(=NOCc4ccccc4)[C@H]3CC[C@H]2C(=O)N1C1CCCCC1,0.817
6,CC(C)(C)N1C(=O)[C@H]2[C@H]3[C@H](O)[C@H](O)CC(=NOC[C@@H](O)COCc4ccco4)[C@H]3CC[C@H]2C1=O,0.732
7,COC(=O)[C@H](C)NC(=O)CCC1CC(OC(=O)NCc2ccc3c(c2)OCO3)CC2(CCCC(COC(=O)NCCC(C)C)O2)O1 (some centres not stated),0.624
8,COC(=O)[C@H](C)NC(=O)CC=C[C@@H](C)[C@@H]1C=C[C@H](O)[C@@H](CO)O1,0.141
9,CC(CCN1CCCCc2nc(C)c(C)cc21)=NOC[C@@H](O)[C@H]1O[C@@H]2OC(C)(C)O[C@@H]2[C@H]1O,0.577
10,CC(C)=CCCC(C)=CCON=C1[C@H]2CCn3c(=O)n(-c4ccccc4)c(=O)n3[C@H]2[C@H](O)[C@@H]2O[C@H]12,1.05
11,COc1ccc(OC[C@@H]2CC3[C@@H](c4ccc(Br)cc4)[C@H](C)CC[C@H]3C(=O)O2)cc1 (some centres not stated),0.353
12,COC(=O)[C@H](C)NC(=O)CCC1CC(OC(=O)NCCc2ccc(F)cc2)CC2(CCCC(COC(=O)NCC3CCCCC3)O2)O1 (some centres not stated),0.662
13,COC(=O)[C@H](C)NC(=O)CCC1CC(OC(=O)NCc2cccc3ccccc23)CC2(CCCC(COC(=O)NCCC(C)C)O2)O1 (some centres not stated),1.41
14,O=C1[C@H]2[C@H]3[C@H](O)[C@H](O)CC(=NOC[C@@H](O)COCc4ccco4)[C@@H]3CC[C@H]2C(=O)N1c1cccc(Oc2ccccc2)c1,-0.042
15,CCOC(=O)NN=C1C[C@@H](O)[C@@H](O)[C@@H]2[C@@H]3C(=O)N(C[C@@H]4CCCO4)C(=O)[C@@H]3CC[C@H]12,0.348
16,C[C@@H](c1ccccc1)N1C(=O)[C@H]2[C@H]3[C@H](O)[C@H](O)CC(=NOCc4ccccc4)[C@@H]3CC[C@H]2C1=O,-0.139
17,CCOC(=O)[C@H](Cc1ccccc1)NC(=O)CCC1CC(OC(=O)NCc2ccc3c(c2)OCO3)CC2(CCCC(COC(=O)NCCOc3ccccc3)O2)O1 (some centres not stated),0.653
18,C[C@H]1CC[C@H]2C(=O)N[C@H](Cc3ccccc3)C(=O)N2[C@@H]1c1ccccc1,-0.427
19,CCN1C(=O)[C@H]2[C@H]3[C@H](O)[C@H](O)CC(=NOCC[C@@H]4C=C[C@H](OC(C)=O)[C@@H](COC(C)=O)O4)[C@@H]3CC[C@H]2C1=O,0.0458
20,CCCNC(=O)OC[C@H]1O[C@H](CCON=C[C@@H](NS(=O)(=O)c2ccc(C)cc2)[C@H](C)C=CCC(=O)OC)C=C[C@@H]1Oc1ccc(OC)cc1,-0.289
21,C#CCCCON=C1C[C@@H](O)[C@@H](O)[C@@H]2[C@@H]3C(=O)N(C[C@@H]4CCCO4)C(=O)[C@@H]3CC[C@H]12,0.407
22,CC(C)CON=C1C[C@@H](O)[C@@H](O)[C@@H]2[C@@H]3C(=O)N(c4ccc(F)cc4F)C(=O)[C@@H]3CC[C@@H]12,0.622
23,O=C1C=C[C@@H](O)[C@@H]2[C@@H]3C(=O)N(Cc4ccccc4)C(=O)[C@@H]3CC[C@@H]12,0.295
24,CC1(C)O[C@H]2OC([C@H](O)CON3C(=O)c4ccccc4C3=O)[C@H](O)[C@H]2O1 (some centres not stated),-0.0933
25,C[C@H]1CC[C@H]2C(=O)OC(COc3ccc(C(C)(C)C)cc3)CN2[C@@H]1c1ccc(Br)cc1 (some centres not stated),0.528
26,CC1(C)O[C@H]2O[C@H]([C@H](O)CON=C3[C@H]4CCn5c(=O)n(-c6ccccc6)c(=O)n5[C@H]4[C@H](O)[C@@H]4O[C@H]34)[C@H](O)[C@H]2O1,0.378
27,CC(C)=CCCC(C)=CCON=C1C[C@@H](O)[C@@H](O)[C@@H]2[C@@H]3C(=O)N(c4cccc(Oc5ccccc5)c4)C(=O)[C@@H]3CC[C@H]12,0.0643
